Reference: PubChem BioAssay (NCI)
About 79,000 compounds went through this panel and 15% of them were active in at least one assay; those are over-represented in the sample as a whole. Activity calls are given as the source filed them. Rule as the data show it: active = growth inhibition above about 70%; inactive = the rest.

Legend:
[1] = NCI Yeast Anticancer Drug Screen. Data for the rad52 strain (AID 147);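 also: 0% = growth of vehicle-treated control cultures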; conditions: S. cerevisiae rad52 mutant growth inhibition, hits give high values
Summary of the method: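 The repair-mutant yeast strain was incubated with compounds, then growth was read and inhibition derived relative to vehicle.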

[2] = NCI Yeast Anticancer Drug Screen. Data for the wt1 strain (AID 149);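 also: 0% = growth of vehicle-treated wt1 cultures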; conditions: S. cerevisiae wt1 strain (SPY 50644) growth inhibition, hits give high values
Summary of the method: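 wt1 strain grown with compound or vehicle; inhibition taken from the growth difference.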

[3] = NCI Yeast Anticancer Drug Screen. Data for the rad50EPP+ strain (AID 151);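 also: 0% = growth of vehicle-treated control cultures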; conditions: S. cerevisiae rad50 mutant strain, hits give high values
Summary of the method: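 Vehicle-normalised growth inhibition; rad50EPP+ yeast strain, altered in DNA damage repair, compound-treated.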

[4] = NCI Yeast Anticancer Drug Screen. Data for the mgt1 strain (AID 153); conditions: S. cerevisiae mgt1 mutant growth inhibition, hits give high values
Summary of the method: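 Vehicle-normalized growth inhibition is determined in mgt1 yeast, a strain selected for a defined alteration in DNA repair or cell cycle control.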

[5] = NCI Yeast Anticancer Drug Screen. Data for the rad50 strain (AID 155);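 also: 0% = growth of vehicle-only cultures of the same strain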; conditions: S. cerevisiae rad50 strain growth inhibition, hits give high values
Summary of the method: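 DNA repair mutant yeast, compound exposure, growth read-out; inhibition is taken relative to vehicle.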

[6] = NCI Yeast Anticancer Drug Screen. Data for the mec2-1 strain (AID 157); conditions: S. cerevisiae mec2-1 strain, hits give high values
Summary of the method: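 Mutant yeast (mec2-1) grown with compound; growth inhibition relative to vehicle control reported.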

[7] = NCI Yeast Anticancer Drug Screen. Data for the rad14 strain (AID 159);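 also: 0% = growth of vehicle-treated control cultures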; conditions: S. cerevisiae rad14 strain growth inhibition, hits give high values
Summary of the method: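 DNA repair-defective yeast, compound-exposed; % growth inhibition derived by comparison with vehicle-treated controls.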

[8] = NCI Yeast Anticancer Drug Screen. Data for the sgs1 mgt1 strain (AID 161);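 also: 0% = growth of cultures given vehicle only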; conditions: S. cerevisiae sgs1 mgt1 strain, hits give high values
Summary of the method: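 Growth of a repair-deficient yeast mutant was monitored after compound treatment and expressed as inhibition relative to vehicle-treated cultures.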

[9] = NCI Yeast Anticancer Drug Screen. Data for the CLN2oe strain (AID 163);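 also: 0% = growth of vehicle-only control cultures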; conditions: S. cerevisiae CLN2oe strain, hits give high values
Summary of the method: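 Compounds are applied to yeast harbouring a defined cell-cycle control change; reduced growth compared with vehicle-treated controls gives the value.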

[10] = NCI Yeast Anticancer Drug Screen. Data for the cln2 rad14 strain (AID 165);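 also: 0% = growth equal to vehicle treated cultures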; conditions: S. cerevisiae cln2 rad14 strain, hits give high values
Summary of the method: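 Readout is yeast growth inhibition versus vehicle-treated controls, using a strain with cln2 and rad14 alterations exposed to compound.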

[11] = NCI Yeast Anticancer Drug Screen. Data for the bub3 strain (AID 167); conditions: S. cerevisiae bub3 mutant strain, hits give high values
Summary of the method: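 In this screen, a yeast mutant lacking normal mitotic checkpoint function is challenged with compound. Relative growth versus vehicle gives the inhibition value.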

[12] = NCI Yeast Anticancer Drug Screen. Data for the wt2 strain (AID 169);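 also: 0% = growth of vehicle-treated yeast cultures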; conditions: S. cerevisiae wt2 strain growth inhibition, hits give high values
Summary of the method: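 Against vehicle-treated controls, the growth of yeast exposed to each compound was compared, and the inhibition was recorded.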

[13] = NCI Yeast Anticancer Drug Screen. Data for the mlh1 strain (AID 171);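 also: 0% = growth of vehicle-treated control cultures of the same strain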; conditions: S. cerevisiae mlh1 strain growth inhibition, hits give high values
Summary of the method: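 Measured: yeast growth. Reference: vehicle-treated controls. Organism: strain with a defined alteration affecting DNA damage repair or cell cycle control, treated with compound.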

[14] = NCI Yeast Anticancer Drug Screen. Data for the sgs1 strain (AID 173);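 also: 0% = growth of vehicle-only control cultures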; conditions: S. cerevisiae sgs1 mutant, hits give high values
Summary of the method: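 Each compound was added to cultures of the altered yeast strain. Growth was recorded, and inhibition was derived by comparison with vehicle controls.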

[15] = NCI Yeast Anticancer Drug Screen. Data for the mlh1 rad18 strain (AID 175); conditions: S. cerevisiae mlh1 rad18 strain growth inhibition, hits give high values
Summary of the method: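 Genetically defined yeast (DNA repair-deficient) exposed to compounds; growth inhibition determined relative to vehicle.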

[16] = NCI Yeast Anticancer Drug Screen. Data for the rad18 strain (AID 177); conditions: S. cerevisiae rad18 mutant growth inhibition, hits give high values
Summary of the method: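 Vehicle-treated cultures served as the baseline for scoring compound-induced growth inhibition in DNA-repair-mutant yeast.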

[17] = at 5.0 µM (retest, dose inferred, filed as 0.5)
[18] = at 50.0 µM (retest, dose inferred, filed as 5.0)

Measured: growth inhibition

O=C1SS(=O)c2ccccc21 (stereo unspecified)
inactive: [1]; at 1.2 µM 11% | [1]; at 3.7 µM 6% | [1]; at 11.0 µM 8% | [1]; at 33.0 µM 25% | [2]; at 1.2 µM -5% | [2]; at 3.7 µM -2% | [2]; at 11.0 µM 12% | [2]; at 33.0 µM -5% | [2]; at 100.0 µM 67% | [3]; at 1.2 µM 7% | [3]; at 3.7 µM 5% | [3]; at 11.0 µM 7% | [3]; at 33.0 µM 23% | [3]; at 100.0 µM 65% | [4]; at 1.2 µM 9% | [4]; at 3.7 µM 12% | [4]; at 11.0 µM 12% | [4]; at 33.0 µM 42% | [5]; at 1.2 µM 5% | [5]; at 3.7 µM 0% | [5]; [17] 32% | [5]; at 11.0 µM 2% | [5]; at 33.0 µM 26% | [5]; at 50.0 µM 34.1% | [6]; at 1.2 µM 5% | [6]; at 3.7 µM 18% | [6]; [17] 27% | [6]; at 11.0 µM -3% | [6]; at 33.0 µM 13% | [6]; at 50.0 µM 44.1% | [7]; at 1.2 µM -11% | [7]; at 3.7 µM -3% | [7]; at 11.0 µM -17% | [7]; at 33.0 µM -4% | [7]; at 100.0 µM 61% | [8]; [17] 34% | [8]; at 50.0 µM 50% | [9]; at 1.2 µM 7% | [9]; at 3.7 µM 13% | [9]; at 11.0 µM 17% | [9]; at 33.0 µM 24% | [9]; at 100.0 µM 57% | [10]; [17] 11% | [10]; [18] 38% | [10]; at 50.0 µM 5.75% | [11]; at 1.2 µM -5% | [11]; at 3.7 µM 2% | [11]; [17] 24% | [11]; at 11.0 µM -5% | [11]; at 33.0 µM 0% | [11]; at 50.0 µM 40.3% | [12]; at 1.2 µM 7% | [12]; at 3.7 µM 8% | [12]; at 11.0 µM 8% | [12]; at 33.0 µM 17% | [12]; at 100.0 µM 66% | [13]; at 1.2 µM 6% | [13]; at 3.7 µM 20% | [13]; at 11.0 µM 17% | [13]; at 33.0 µM 24% | [13]; at 100.0 µM 68% | [14]; at 1.2 µM -7% | [14]; at 3.7 µM 5% | [14]; at 11.0 µM 8% | [14]; at 33.0 µM 21% | [14]; at 100.0 µM 39% | [15]; [17] 57% | [15]; at 50.0 µM 0% | [16]; at 1.2 µM 13% | [16]; at 3.7 µM 15% | [16]; at 11.0 µM 15% | [16]; at 33.0 µM 39%
active: [1]; at 100.0 µM 76% | [4]; at 100.0 µM 83% | [5]; [18] 89% | [5]; at 100.0 µM 79% | [6]; [18] 99% | [6]; at 100.0 µM 83% | [8]; [18] 85% | [11]; [18] 96% | [11]; at 100.0 µM 89% | [15]; [18] 95% | [16]; at 100.0 µM 90%

N#[N+]c1c([O-])c2ccccc2c2ccccc12
inactive: [1]; at 1.2 µM 13% | [1]; at 3.7 µM 23% | [2]; at 1.2 µM 3% | [2]; at 3.7 µM 4% | [2]; at 11.0 µM 15% | [2]; at 33.0 µM 30% | [3]; at 1.2 µM 13% | [3]; at 3.7 µM 32% | [4]; at 1.2 µM 4% | [4]; at 3.7 µM 15% | [4]; at 11.0 µM 23% | [4]; at 33.0 µM 39% | [5]; at 1.2 µM 22% | [5]; at 3.7 µM 46% | [5]; [17] -23% | [5]; [18] 35% | [6]; at 1.2 µM 0% | [6]; at 3.7 µM 0% | [6]; [17] -1% | [6]; at 11.0 µM 7% | [6]; at 33.0 µM 60% | [6]; [18] 36% | [6]; at 50.0 µM 48.6% | [7]; at 1.2 µM 3% | [7]; at 3.7 µM 17% | [7]; at 11.0 µM 25% | [8]; [17] -5% | [8]; [18] 16% | [9]; at 1.2 µM 4% | [9]; at 3.7 µM 8% | [9]; at 11.0 µM 18% | [9]; at 33.0 µM 42% | [10]; [17] -41% | [10]; [18] 2% | [10]; at 50.0 µM 47.5% | [11]; at 1.2 µM 12% | [11]; at 3.7 µM 10% | [11]; [17] -14% | [11]; at 11.0 µM 24% | [11]; at 33.0 µM 54% | [11]; [18] 22% | [11]; at 50.0 µM 44% | [12]; at 1.2 µM 2% | [12]; at 3.7 µM 5% | [12]; at 11.0 µM 12% | [12]; at 33.0 µM 60% | [13]; at 1.2 µM -1% | [13]; at 3.7 µM -1% | [13]; at 11.0 µM 20% | [13]; at 33.0 µM 65% | [14]; at 1.2 µM 0% | [14]; at 3.7 µM 4% | [14]; at 11.0 µM 20% | [15]; [17] -29% | [15]; [18] 50% | [16]; at 1.2 µM 30% | [16]; at 3.7 µM 50%
active: [1]; at 11.0 µM 82% | [1]; at 33.0 µM 97% | [1]; at 100.0 µM 97% | [2]; at 100.0 µM 97% | [3]; at 11.0 µM 84% | [3]; at 33.0 µM 96% | [3]; at 100.0 µM 96% | [4]; at 100.0 µM 97% | [5]; at 11.0 µM 85% | [5]; at 33.0 µM 96% | [5]; at 50.0 µM 92.7% | [5]; at 100.0 µM 96% | [6]; at 100.0 µM 97% | [7]; at 33.0 µM 80% | [7]; at 100.0 µM 97% | [8]; at 50.0 µM 76.2% | [9]; at 100.0 µM 95% | [11]; at 100.0 µM 95% | [12]; at 100.0 µM 98% | [13]; at 100.0 µM 97% | [14]; at 33.0 µM 82% | [14]; at 100.0 µM 97% | [15]; at 50.0 µM 86% | [16]; at 11.0 µM 93% | [16]; at 33.0 µM 98% | [16]; at 100.0 µM 96%
